Measured values published in PubChem BioAssay (NCATS).
“And” between values parts separate entries of the source, which are not always exact repeats. Identical values can stand only once. Values without a mark were called inactive. Records with an inconclusive call do not appear. The source made the active and inactive calls. Unless noted, calls follow the shape of the dose curve; as a rule, active = well fitted curve in the direction sought with a large enough effect; inconclusive = small, poorly fitted or top-dose-only effect, or another doubt; inactive = no such curve, though single readings can be large; an effect the other way counts as inactive or inconclusive.

Columns and labels:
[1] = Cell Viability - BJ (AID 421; calls by dose curve;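 also: potency is read from the fitted curve at half-maximal effect; cells exposed to compound for 40 hours at 37 °C before readout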); conditions: BJ fibroblast viability, qHTS
Outline: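 Normal human BJ foreskin fibroblasts, 1500/well in complete medium, treated 40 hr at 37 °C. Cellular ATP by CellTiter-Glo luminescence; normalized to DMSO and 100 uM tamoxifen, AC50 from Hill fit.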

[2] = Cell Viability - Jurkat (AID 426;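 active = dose-dependent loss of cell ATP signal giving a full or clear fitted curve, ranked by lower potency value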; also: potency is read from the fitted curve at half-maximal effect); conditions: qHTS
Outline: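 Cytotoxicity was scored as loss of cellular ATP, measured by luciferase-based luminescence, in Jurkat clone E6-1 cells after 40 h compound treatment; tamoxifen and doxorubicin served as positive controls.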

[3] = Cell Viability - Hek293 (AID 427;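 active = compounds whose dose-response curve shows a full or clear partial loss of cell viability, called from curve shape rather than a numeric limit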;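 also: potency is read from the fitted curve at half-maximal effect; cells exposed to compound for 40 hours at 37 °C before reading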); conditions: qHTS
Outline: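 HEK293 cells in complete medium were exposed to compound for 40 hr at 37 °C, then cellular ATP was read by CellTiter-Glo luminescence. Data were normalized to DMSO (basal) and 100 uM tamoxifen (100% inhibition), and AC50 came from Hill fits.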

[4] = Cell Viability - HepG2 (AID 433; calls by dose curve;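 also: potency is read from the fitted curve at half-maximal effect; potency for ATP loss meaning cytotoxicity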); conditions: qHTS
Outline: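 HepG2 hepatocellular carcinoma cells (1500/well) were treated with compounds for 40 h at 37 °C in complete medium; intracellular ATP was read by CellTiter-Glo luminescence. Data were normalized to DMSO and 100 uM tamoxifen, and AC50 came from Hill fits.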

[5] = Cell Viability - MRC5 (AID 434; calls by dose curve;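 also: potency is read from the fitted curve at half-maximal effect; potency reflects cytotoxicity seen as loss of intracellular ATP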); conditions: MRC5 lung fibroblast viability, qHTS
Outline: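 Decrease in intracellular ATP, quantified by luciferase light output, reflects compound toxicity toward MRC5 cells exposed for 40 hr in complete culture medium. Concentration-response curves, scaled between DMSO and 100 uM tamoxifen, gave AC50 values.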

[6] = Cell Viability - SK-N-SH (AID 435; calls by dose curve;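 also: potency is read from the fitted curve at half-maximal effect; compound exposure lasted 40 h at 37 °C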); conditions: SK-N-SH neuroblastoma cell viability qHTS
Outline: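 SK-N-SH human neuroblastoma cells (1500/well) were exposed to compounds in complete medium for 40 h at 37 °C, and intracellular ATP was then measured by CellTiter-Glo luminescence. AC50 was taken from Hill fits, normalized to DMSO and 100 uM tamoxifen.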

[7] = Cell Viability - N2a (AID 540); conditions: N2a mouse neuroblastoma cell viability; series mostly up to 92.2 µM;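 also: plate controls were DMSO alone for no effect and tamoxifen control for full effect; nearly all actives have a fitted effect of over 45% in size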
Outline: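 In this qHTS cytotoxicity screen, ATP-dependent luciferase luminescence reports viable N2a cells after a 40 hr compound exposure in complete culture medium. Potencies are AC50 values from standard Hill equation fits.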

[8] = Cell Viability - NIH 3T3 (AID 541); conditions: NIH 3T3 cell viability, qHTS; series mostly up to 92.2 µM;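 also: plate controls were DMSO alone for no effect and tamoxifen positive control for full effect; nearly all actives have a fitted effect of over 25% in size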
Outline: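 In this cytotoxicity screen, acute toxicity is scored as an ATP drop measured by CellTiter-Glo in NIH 3T3 fibroblasts following a 40 hr, 37 °C incubation with compound.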

[9] = Cell Viability - HUV-EC-C (AID 542); conditions: HUV-EC-C endothelial cell viability, qHTS; series mostly up to 92.2 µM; also: % is scaled to controls: 0 for no effect and ±100 for the full control effect; nearly all actives have a fitted effect of over 35% in size
Outline: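 Concentration-dependent ATP loss in HUV-EC-C cells is the measure. Exposure lasts 40 hr at 37 °C; luminescence follows CellTiter-Glo addition, and Hill fits give AC50.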

[10] = Cell Viability - H-4-II-E (AID 543); conditions: H-4-II-E rat hepatoma viability; series mostly up to 92.2 µM; also: % is scaled to controls: 0 for no effect and ±100 for the full control effect; nearly all actives have a fitted effect of over 35% in size
Outline: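 AC50 from Hill-modelled qHTS concentration-response curves. H-4-II-E rat hepatoma cells in complete medium, 40 hr exposure at 37 °C, viability by CellTiter-Glo ATP luminescence.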

[11] = molecular target: Cytochrome P450 3A4 (Homo sapiens) (UniProt P08684); test: qHTS Assay for Inhibitors and Substrates of Cytochrome P450 3A4 (AID 884); conditions: recombinant CYP3A4, Luciferin-PPXE luminescence; series mostly up to 57.1 µM; also: potency is read from the fitted curve at half-maximal effect; nearly all actives have a fitted effect of over 50% in size
Cytochrome P450 3A4 (Homo sapiens), sequence (P08684 whole entry, looked up): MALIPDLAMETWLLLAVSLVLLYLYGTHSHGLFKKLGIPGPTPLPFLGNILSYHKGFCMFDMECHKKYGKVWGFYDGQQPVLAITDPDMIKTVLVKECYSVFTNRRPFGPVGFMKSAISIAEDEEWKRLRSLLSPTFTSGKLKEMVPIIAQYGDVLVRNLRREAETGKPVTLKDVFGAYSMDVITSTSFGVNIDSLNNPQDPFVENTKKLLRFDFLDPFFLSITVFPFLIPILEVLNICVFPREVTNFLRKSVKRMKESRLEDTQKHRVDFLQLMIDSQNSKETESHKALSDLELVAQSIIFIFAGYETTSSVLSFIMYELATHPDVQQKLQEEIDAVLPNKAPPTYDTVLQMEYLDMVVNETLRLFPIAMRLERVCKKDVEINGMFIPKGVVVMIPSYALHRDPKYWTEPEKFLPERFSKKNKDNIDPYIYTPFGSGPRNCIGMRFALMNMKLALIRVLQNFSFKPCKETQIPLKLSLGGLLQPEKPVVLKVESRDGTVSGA
Outline: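 Luminescent readout of luciferin produced by CYP3A4 (20 nM) dealkylation of Luciferin-PPXE, 25 uM (its KM). NADPH-driven reaction ran 60 min at RT after 10 min compound preincubation; data scaled to 57 uM ketoconazole as 100% inhibition.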

[12] = Cell Viability qHTS for small molecule stabilizers of the endoplasmic reticulum resident proteome (AID 1508629); conditions: cell viability counter-screen, 100 nM thapsigargin for final 4 h;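 also: human SH-SY5Y neuroblastoma cells carrying the GLuc-SERCaMP reporter; compound exposure about 46 h in total before the viability read; % is scaled to controls: 0 for no effect and ±100 for the full control effect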
[13] = molecular target: Cytochrome P450 2D6 (Homo sapiens) (UniProt P10635); test: qHTS Assay for Inhibitors and Substrates of Cytochrome P450 2D6 (AID 891); conditions: recombinant CYP2D6, luciferin-ME EGE luminescence; series mostly up to 57.1 µM; also: potency is read from the fitted curve at half-maximal effect; nearly all actives have a fitted effect of over 60% in size
Cytochrome P450 2D6 (Homo sapiens), sequence (P10635 whole entry, looked up): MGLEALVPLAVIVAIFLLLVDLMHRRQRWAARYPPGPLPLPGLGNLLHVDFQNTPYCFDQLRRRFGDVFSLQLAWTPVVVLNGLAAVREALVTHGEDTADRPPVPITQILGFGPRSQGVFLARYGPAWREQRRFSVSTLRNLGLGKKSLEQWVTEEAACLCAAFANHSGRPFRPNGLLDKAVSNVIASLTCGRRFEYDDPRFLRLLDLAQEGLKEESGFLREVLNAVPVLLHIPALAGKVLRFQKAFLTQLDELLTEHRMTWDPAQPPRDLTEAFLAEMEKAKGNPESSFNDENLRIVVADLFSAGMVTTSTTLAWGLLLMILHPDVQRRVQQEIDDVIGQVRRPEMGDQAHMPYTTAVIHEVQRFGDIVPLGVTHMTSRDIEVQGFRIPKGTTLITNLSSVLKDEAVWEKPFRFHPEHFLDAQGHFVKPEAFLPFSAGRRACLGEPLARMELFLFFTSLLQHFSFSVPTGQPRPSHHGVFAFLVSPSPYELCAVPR
Outline: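 Luminescent read-out of luciferin formed by 5 nM human CYP2D6 demethylating 30 uM Luciferin-ME EGE (Km level) over 60 min at room temperature after NADPH regeneration addition. Data normalized to full inhibition by 1.43 uM quinidine.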

[14] = Confirmation and Secondary Assay for Modulators of Hemoglobin Beta Chain Splicing at IVS2 654 locus (AID 910); conditions: HeLa EGFP-654 splicing reporter, GFP fluorescence, 48 h; series mostly up to 38.3 µM;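 also: per-well total GFP intensity by laser scanning cytometry after 2-day treatment; % of control where 0% means no effect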
Outline: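 HeLa cells stably carrying EGFP interrupted by mutant beta-globin IVS2-654 intron (CMV-driven) were treated with compound for 2 days at 37C; corrected splicing was scored as total peak GFP intensity per well (488 nm excitation, 500-520 nm emission).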

[15] = Confirmation and Secondary Assay for Modulators of Hemoglobin Beta Chain Splicing at IVS2 705 locus (AID 930); conditions: HeLa EGFP-705 splicing reporter, GFP fluorescence, 48 h; series mostly up to 38.3 µM;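 also: HeLa cells stably expressing the EGFP-705 splicing reporter; % of control where 0% means no effect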
Outline: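 Restored EGFP fluorescence after 2-day compound exposure reports splicing correction in IVS2-705 EGFP reporter HeLa cells; positive control was 500 nM splice-blocking PNA oligo. Signal measured as well total peak GFP intensity (488 nm excitation).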

[16] = molecular target: Cytochrome P450 2C9 (Homo sapiens) (UniProt P11712); test: qHTS Assay for Inhibitors and Substrates of Cytochrome P450 2C9 (AID 883); conditions: recombinant CYP2C9, luciferin-H luminescence, 60 min; series mostly up to 57.1 µM; also: potency is read from the fitted curve at half-maximal effect; nearly all actives have a fitted effect of over 60% in size
Cytochrome P450 2C9 (Homo sapiens), sequence (P11712 whole entry, looked up): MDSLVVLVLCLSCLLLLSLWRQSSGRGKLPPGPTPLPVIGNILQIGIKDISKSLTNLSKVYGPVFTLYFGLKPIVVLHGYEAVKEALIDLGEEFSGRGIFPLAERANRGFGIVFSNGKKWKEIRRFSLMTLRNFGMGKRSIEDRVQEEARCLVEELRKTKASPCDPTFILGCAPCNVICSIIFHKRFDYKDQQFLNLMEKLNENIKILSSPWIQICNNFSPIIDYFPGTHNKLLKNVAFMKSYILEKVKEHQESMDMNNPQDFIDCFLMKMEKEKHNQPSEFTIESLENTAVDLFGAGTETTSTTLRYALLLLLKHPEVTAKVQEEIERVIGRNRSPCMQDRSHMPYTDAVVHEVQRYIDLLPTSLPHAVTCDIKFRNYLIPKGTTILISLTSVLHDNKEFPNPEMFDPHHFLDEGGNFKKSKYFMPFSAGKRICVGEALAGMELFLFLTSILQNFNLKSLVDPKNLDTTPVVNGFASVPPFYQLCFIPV
Outline: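 A luminogenic readout tracked human CYP2C9 (10nM) converting deoxyluciferin (100uM, at KM) in 25mM KPO4 during 60 min at 37C with regenerated NADPH. Values normalized to 57uM sulphaphenazole as complete inhibition.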

[17] = molecular target: Cytochrome P450 2C19 (Homo sapiens) (UniProt P33261); test: qHTS Assay for Inhibitors and Substrates of Cytochrome P450 2C19 (AID 899); conditions: recombinant CYP2C19, luciferin-H EGE luminescence; series mostly up to 57.1 µM; also: potency is read from the fitted curve at half-maximal effect; nearly all actives have a fitted effect of over 60% in size
Cytochrome P450 2C19 (Homo sapiens), sequence (P33261 whole entry, looked up): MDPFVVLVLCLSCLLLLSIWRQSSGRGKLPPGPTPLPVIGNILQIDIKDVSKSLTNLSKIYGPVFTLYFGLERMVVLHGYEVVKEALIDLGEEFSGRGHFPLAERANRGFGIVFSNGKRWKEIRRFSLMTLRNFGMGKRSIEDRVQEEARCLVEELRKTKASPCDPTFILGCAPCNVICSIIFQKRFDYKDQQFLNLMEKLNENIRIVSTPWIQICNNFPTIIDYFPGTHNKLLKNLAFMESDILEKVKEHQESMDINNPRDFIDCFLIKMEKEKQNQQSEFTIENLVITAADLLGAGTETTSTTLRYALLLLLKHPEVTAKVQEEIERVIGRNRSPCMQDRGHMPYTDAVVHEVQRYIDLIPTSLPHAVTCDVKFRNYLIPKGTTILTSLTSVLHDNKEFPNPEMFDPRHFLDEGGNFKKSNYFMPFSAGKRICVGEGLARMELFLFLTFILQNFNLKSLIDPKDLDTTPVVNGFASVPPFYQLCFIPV
Outline: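 NADPH-dependent conversion of Luciferin-H EGE (10uM, at KM) by 5nM enzyme in 50mM KPO4, 60 min at 37C following 10 min compound preincubation. Stopped with luciferin detection buffer; luminescence read after 20 min.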

[18] = qHTS Assay for Identification of Small Molecule Agonists for Hypoxia Response Element Signaling Pathway (AID 914; active = well fitted activation curve with a large enough effect in the signal ratio, with a control signal flat, not every such curve was filed as active; the % refers to the signal ratio; also: potency is read from the fitted curve at half-maximal effect; as to activation: % of control where 0% means no effect); conditions: ME-180 (cervical carcinoma) HRE-bla reporter, beta-lactamase ratio, CoCl2, 17 h; activation: stronger effect = higher value
Outline: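 AC50 values come from titration-series %Activity, taken as the 460/530nm ratio of CCF4 fluorescence (excitation 405nm). CellSensor HRE-bla ME-180 cells were treated 17 hours at 37 C with compound plus an EC50 level of CoCl2.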

## CC(C)(c1cc(Br)c(O)c(Br)c1)c1cc(Br)c(O)c(Br)c1
[1]
  Potency: > 92 µM
[2]
  Potency: > 92 µM
[3]
  Potency: > 92 µM
[4]
  Potency: > 92 µM
[5]
  Potency: > 92 µM
[6]
  Potency: > 92 µM
[7]
  outcome: inactive
[8]
  outcome: inactive
[9]
  outcome: inactive
[10]
  outcome: inactive
[11]
  Potency: 15.8 µM (active)
[12]
  max response: 18.1% and 32.8% and -0.114%

## CCNc1ncc2nc(CCc3ccccc3)c(=O)n(-c3ccccc3)c2n1
[11]
  Potency: 5.01 µM (active)
[12]
  max response: 16.3%

## O=C(c1cc(C(F)(F)F)cc(C(F)(F)F)c1)N1CCC2(CC1)CCN(c1ccccn1)CC2
[12]
  max response: 25.1%

## c1ccc2c(N3CCNCC3)nc(-c3ccc4c(c3)OCO4)nc2c1
[11]
  Potency: 7.94 µM (active)
[13]
  Potency: 3.16 µM (active)
[14]
  outcome: inactive
[15]
  outcome: inactive

## COCCn1c(=O)c(-c2ccc(Cl)cc2)nc2cnc(OC)nc21
[11]
  Potency: 7.94 µM (active)

## c1cncc(-c2nc(N3CCNCC3)c3ccccc3n2)c1
[13]
  Potency: 7.94 µM (active)
[12]
  max response: 15.1%

## FC(F)(F)c1ccccc1-c1nc(N2CCNCC2)c2ccccc2n1
[14]
  outcome: inactive
[15]
  outcome: inactive

## CN(C)c1ncc2ncc(=O)n(CCc3ccccc3)c2n1
[16]
  Potency: 6.31 µM (active)
[17]
  Potency: 2 µM (active)

## c1ccc(-c2cccc(N3CC4(CCNCC4)C3)c2)cc1
[12]
  max response: -13.3%

## CN1CCN(c2ncc3nc(-c4ccccc4)c(=O)n(CCc4ccccc4)c3n2)CC1
[16]
  Potency: 3.16 µM (active)
[18]
  Potency: 3.16 µM (active)

## CN1CCN(c2nc(-c3cccc(C#N)c3)nc3ccccc23)CC1
[14]
  outcome: inactive
[15]
  outcome: inactive

## Cc1ccccc1-c1nc(NC2CCNCC2)c2ccccc2n1
[14]
  outcome: inactive
[18]
  activation: 12.4%
[15]
  outcome: inactive

## CN1CCN(c2ncc3nc(-c4ccccc4)c(=O)n(-c4ccccc4)c3n2)CC1
[18]
  Potency: 3.16 µM (active)

## COCCn1c(=O)c(CCc2ccccc2)nc2cnc(N3CCN(C)CC3)nc21
[12]
  max response: 0.276%

## CN(C)c1ccc(-c2nccc(NCCN3CCOCC3)n2)cc1
[14]
  outcome: inactive
[18]
  activation: -5.52%
[15]
  outcome: inactive
[12]
  max response: 10.1%

## Clc1ccccc1-c1nc(N2CCNCC2)c2ccccc2n1
[14]
  outcome: inactive
[18]
  activation: 16.5%
[15]
  outcome: inactive

## N#Cc1cccc(-c2nc(N3CCNCC3)c3ccccc3n2)c1
[14]
  outcome: inactive
[15]
  outcome: inactive

## CN1CCN(c2ncnc3ccc(-c4ccccc4C#N)cc23)CC1
[14]
  outcome: inactive
[15]
  outcome: inactive

## COc1ccc(-n2c(=O)c(-c3ccccc3)nc3cnc(N4CCNCC4)nc32)cc1
[18]
  Potency: 3.16 µM (active)
[12]
  max response: 0.755%

## Cc1cccc(CNc2cc(-c3ccccc3CN(C)C)ncn2)c1
[14]
  outcome: inactive
[15]
  outcome: inactive
[12]
  max response: -21.4%
